Screens from PubChem.
p53 reactivation = re-activators of mutant p53; AID 504706; hit rate 0.063% among 320,000; Potency, µM (doses to about 92.2 µM), for inactives: at the highest dose activity change, positive = activation, usual class: activators; H1299 p53-A138V BP100-luciferase reporter, luminescence, 24 h; further: potency means the concentration at half of the fitted maximal effect; % of control where 0% means no effect; nearly all actives have a fitted effect of over 45% in size
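p53-null H1299 cells stably carrying temperature-sensitive p53-A138V and a BP100-luciferase reporter were pinned with compounds (4-point, 1:5 series) and held 24 hrs at 37 deg C. Luminescence was read 10 min after detection reagent.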
ALOX12 inh = blocks human arachidonate 12S-lipoxygenase; purified 12hLO, xylenol orange hydroperoxide absorbance; Potency, µM (top dose mostly 108 µM), without a hit: at the top dose activity change, negative = inhibition, usual class: inhibitors; hit rate 1.1% among 580,000; AID 1671190; further: potency means the concentration at half of the fitted maximal effect; on the % scale 0 is the no-effect control and ±100 the full control effect
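Purified human 12hLO at 150 nM in 25 mM Hepes, 0.01% Triton X-100, pH 7.0, preincubated 15 min at room temperature with compound. Reaction started with 40 uM arachidonic acid, 30 min at room temperature. Hydroperoxide measured by Fe-xylenol orange, 573/405 nm absorbance ratio.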
MmCpn inh = inhibitors of Methanococcus maripaludis chaperonin TRiC (MmCpn); purified Mm-Cpn ATPase, ADP Transcreener TR-FRET; Potency, µM (doses to about 76.9 µM), inactives show at the top dose activity, negative = inhibition, usual class: inhibitors; hit rate 0.031% among 330,000; AID 504842; further: potency means the concentration at half of the fitted maximal effect; on the % scale 0 is the no-effect control and ±100 the full control effect; nearly all actives have a fitted effect of over 80% in size
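TR-FRET (320 nm excitation; 590 and 665 nm emission) reports ADP made from 10 uM ATP by 25 nM enzyme; compounds were preincubated 10 min, reaction run 30 min, both at 37°C.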
ASM inhibitor = blocks human secretory acid sphingomyelinase. hit rate 0.006% among 340,000. Potency, µM (titrated, usually from 57.5 µM), for inactives: at the top dose activity change, negative = inhibition, hits mostly inhibitors. P17405. placental ASM, HMU-PC fluorogenic substrate, 60 min. AID 504937; further: potency means the concentration at half of the fitted maximal effect
Target sequence (P17405 47-631 limits assumed): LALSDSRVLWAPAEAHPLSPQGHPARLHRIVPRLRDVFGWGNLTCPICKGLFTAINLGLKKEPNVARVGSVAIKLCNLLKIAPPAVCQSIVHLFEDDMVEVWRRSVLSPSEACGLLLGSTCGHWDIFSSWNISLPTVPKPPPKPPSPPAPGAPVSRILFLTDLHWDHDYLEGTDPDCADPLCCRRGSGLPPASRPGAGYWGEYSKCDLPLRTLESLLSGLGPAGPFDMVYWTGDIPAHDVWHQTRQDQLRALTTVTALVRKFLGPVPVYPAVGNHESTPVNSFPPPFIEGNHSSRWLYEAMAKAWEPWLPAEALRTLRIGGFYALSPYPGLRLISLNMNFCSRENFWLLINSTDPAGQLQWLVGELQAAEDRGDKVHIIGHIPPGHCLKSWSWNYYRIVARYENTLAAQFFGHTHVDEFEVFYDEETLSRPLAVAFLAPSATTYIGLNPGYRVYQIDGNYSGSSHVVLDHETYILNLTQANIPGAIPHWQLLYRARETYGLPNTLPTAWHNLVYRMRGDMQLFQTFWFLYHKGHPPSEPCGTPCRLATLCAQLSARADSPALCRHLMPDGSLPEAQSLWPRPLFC
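Fluorescence read-out (Ex 386 nm, Em 447 nm) after stopping the reaction at pH 10. Enzyme: ASM from human placenta; substrate HMU-PC0, 9 uM final; 60 min, 37 °C. Compound preincubation 10 min, ambient temperature.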
CCT modulator = modulators of cytosolic chaperonin (CCT/TRiC) activity | purified chaperonin ATPase assay, HTRF ADP detection, 30 min | activity change, % (no concentration beside the values), hits read low | hit rate 0.3% among 360,000; in the data active means activity change below about -30%; further: on the % scale 0 is the no-effect control and ±100 the full control effect
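ATPase activity: ADP formed was measured by HTRF Transcreener (665/615 nm ratio) after 30 min at 37 deg C with 10 uM ATP. Compounds screened at one 76 uM concentration against 40 or 20 nM TRiC in Tris pH 7.4/KCl/MgCl2/DTT buffer.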
PINK1 modulator = PINK1 expression modulation; Potency, µM (titrated, usually from 76.6 µM), for inactives: at the top dose activation (PINK1 increase), most hits filed as activators; PINK1 immunofluorescence, high-content cytometry, 24 h; hit rate 0.2% among 410,000; active means well fitted activation curve with a large enough effect; inconclusive means small, poorly fitted or top-dose-only effect; cell line not stated here; further: potency means the concentration at half of the fitted maximal effect; % of control where 0% means no effect; nearly all actives have a fitted effect of over 65% in size
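PINK1 protein level read as immunofluorescence by microplate cytometer in a fixed, stained stable cell line after 24 h exposure to five compound concentrations, with CCCP as control.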
* hit, by the source's call; ? = inconclusive; / = not tested or not shown; ! = a repeat was not active; [ ] = remark or other dose. Hits are enriched below; roughly 1.4% of the tested compounds scored in any of these assays. Unless noted, the call rests on the fitted dose curve; in most records, active means well fitted curve in the direction sought with a large enough effect; inconclusive means small, poorly fitted or top-dose-only effect, or another doubt; inactive means no such curve, though single readings can be large; an effect the other way counts as inactive or inconclusive.

SMILES	p53 reactivation	ALOX12 inh	MmCpn inh	ASM inhibitor	CCT modulator	PINK1 modulator
CC(=O)Nc1ccc(-c2nc(N3CCCC3)sc2C)cc1	/	5.62µM*	/	/	/	/
CC1(COc2ccccc2)COc2ccc(C(=O)NCCc3ccccn3)cc2N1 (configuration not stated)	/	17.8µM*	/	/	/	/
Cc1cc(NC(=O)CCN2CCN(C/C=C/c3ccccc3)CC2)ccc1Br	/	6.31µM*	-0.2%	-1.5%	3.1	-1.3%
CCS(=O)(=O)N1CC2(CN(Cc3ccc4c(c3)OCO4)[C@@H](CO)c3[nH]c4cc(OC)ccc4c32)C1	/	14.1µM*	/	/	/	/
COc1ccccc1/C(C)=N/NC(=S)NCc1ccccc1	0.0%	39.8µM*	-0.8%	-1.7%	-1.2	4.9%
O=C(/C=C/c1ccco1)N(Cc1cccs1)C1CC1	/	35.5µM*	/	/	/	/
O=C(c1cc(Cl)ccc1Cl)N1CCN(c2ccccn2)CC1	-16.4%	0.6%[57.4 µM]	1.0%	0.6%	-2.1	1.6%
N#Cc1cccc(C(=O)NC2CCSc3ccccc32)c1 (configuration not stated)	/	2.9%	/	/	/	/
Cc1cccc(CNc2ncncc2-c2ccc3c(c2)OCO3)c1	/	-19.9%	/	/	/	1.7%
Cn1ncc(SCc2ccccc2)c(Cl)c1=O	8.0%	?	0.6%	-2.0%	-0.4	-0.4%
Cc1ccc(NC(=O)c2cc(-c3ccncc3)nc3ccccc23)cc1	/	16.8%	/	/	/	/
CCCCCCC12C(=Cc3cc4c(cc31)OCCO4)c1cc(OC)c(OC)cc1C(CC(=O)O)N2C(=O)OC (configuration not stated)	/	39.8µM*	/	/	/	/
Cc1cc(C(=O)OCc2nnc(-c3ccccc3)o2)c(C)n1-c1ccccc1	0.4%	0.0%	-0.5%	-6.8%	-127.5*	-0.8%
O=C(NCCc1cccc(F)c1)c1ccc(=O)[nH]c1	/	12.5%	/	/	/	/
O=S1(=O)CCN(Cc2cn(C[C@H]3C[C@@H](NCc4ccc(F)cc4)[C@H](O)[C@@H]3O)nn2)CC1	/	12.6µM*	/	/	/	/
O=C(OCC(=O)N1N=C(c2ccc(Cl)cc2)CC1c1ccco1)c1ccco1 (configuration not stated)	-3.7%	-19.5%	-0.4%	-18.5%	0.3	-0.1%
CC1CCN(C(=S)c2cn(Cc3cccc(F)c3)c3ccccc23)CC1	-7.3%	44.7µM*	-1.1%	-2.4%	0.3	-0.3%
O=C(O)C1CCN(S(=O)(=O)c2ccc(Cl)c(Cl)c2)CC1	/	-4.1%	/	/	/	/
CCOc1ccc(S(=O)(=O)N2CCN(c3ccc(NCc4ccccc4)nn3)CC2)cc1	/	-4.0%	/	/	/	/
Cc1nc(Nc2ccccc2F)c2oc3ccccc3c2n1	6.2%	-64.7%	-0.7%	1.5%	-49.2*	3.6%
Cc1ccc(C(=O)Oc2ccccc2N2CCOCC2)cc1	20.6%	-0.5%	2.2%	-1.5%	1.0	2.5%
O=C1C(=Cc2cccc(O)c2O)SC(=S)N1CCCN1CCOCC1	/	6.31µM*	/	/	-0.4	0.4%
COc1cc(C2c3cc4c(cc3OC(NNC(N)=O)C2C)OCO4)cc(OC)c1OC (configuration not stated)	/	-18.5%	/	1.2%	-2.2	5.2%
N#Cc1sc2nc(-c3ccccc3)cc(C(F)(F)F)c2c1N	4.0%	-11.5%	-2.7%	-2.0%	1.5	11.2µM*
CC(C)c1ccc(/C=C/C(=O)NCCC2=CCCCC2)cc1	1.6%	39.8µM*	-2.2%	-1.9%	-2.7	2.4%
SMILES	p53 reactivation	ALOX12 inh	MmCpn inh	ASM inhibitor	CCT modulator	PINK1 modulator
CCCCn1nc(C(=O)Nc2nc(-c3cc(F)ccc3F)cs2)c2ccccc2c1=O	/	-5.2%	/	/	/	/
COCC(=O)N[C@@H]1C[C@H](Cn2cc(CN3CCS(=O)(=O)CC3)nn2)[C@@H](O)[C@H]1O	/	67.7%	/	/	/	/
COC(=O)Nc1nnc(-c2ccncc2)s1	?	?	-1.1%	39.5%	-3.6	-7.3%[38.3 µM]
O=C1CC(c2ccc(O)c(O)c2)Oc2c1ccc(O)c2O (configuration not stated)	7.2%	35.5µM*	-2.7%	-4.3%	-2.9	0.5%
Cc1ccc(C)c(SCC(=O)NCc2ccco2)c1	-1.6%	-2.5%	0.3%	0.8%	-1.2	-1.3%
O=c1c2c(nc3cc(-c4ccccc4Cl)[nH]n13)CCS2	11.8%	39.8µM*	-3.1%	5.9%	-2.7	5.1%
C[N+](C)(CCCCCCCCCC[N+](C)(C)C1CCCCC1)C1CCCCC1	/	15.8µM*	/	/	/	/
COc1cccc(NC(=O)c2ncoc2-c2cccs2)c1	/	-2.5%	/	/	/	/
COc1ccc(-c2noc(-c3cccn3CC(=O)NCCc3ccccc3)n2)cc1F	/	-14.1%	/	/	/	/
Cc1c(-c2ccccc2)oc2c(C(=O)N3CCCN(CC(=O)NC(C)(C)C)CC3)cccc2c1=O	/	59.0%	/	/	/	/
Cc1ccc(C(=O)OC2OC(=O)C(Cl)=C2N2CCOCC2)cc1 (configuration not stated)	-0.4%	-2.3%	3.1%	4.3%	-49.6*	-3.2%
CCOCCOC(=O)COc1ccc2c(=O)c(-c3ccccc3Cl)coc2c1	/	16.5%	/	/	/	/
Cc1cccc(NC(=O)CSc2nc(C)c(C)o2)c1C	/	-53.9%	/	/	/	/
O=C1c2cc(O)c(O)cc2OC(c2ccc(O)c(O)c2)C1O (configuration not stated)	/	?	/	-5.4%	1.2	-3.1%
O=C(/C=C/c1ccco1)NCC1OCCc2ccccc21 (configuration not stated)	6.1%	44.7µM*	0.3%	-5.3%	-1.0	-1.4%
COC(=O)c1c(C)[nH]c(C(=O)OC(C)C(=O)c2ccc(F)cc2F)c1C (configuration not stated)	/	-35.6%	/	/	/	/
N#C/C(=C\c1ccc(N2CCOCC2)o1)c1ccccc1	-14.5%	20µM*	0.7%	-19.7%	-1.1	/
CC(=O)c1ccc(NC(=O)/C=C/c2ccc(C)o2)cc1	/	-15.2%	/	/	/	1.3%
